# Assay outcomes from PubChem BioAssay.
# KDM5B inhibitor: Primary screen for KDM5B Histone Demethylases FDH-coupled qHTS; Lysine-specific demethylase 5B (Homo sapiens), Q9UGL1; KDM5B demethylase, FDH-coupled NADH fluorescence (FDH is formaldehyde dehydrogenase); Potency, µM (highest dose often 57.7 µM), most hits filed as inhibitors; hit rate 2.6% among 220,000; active = well fitted inhibition curve with a large enough effect; also: 0% is about no effect; nearly all actives have a fitted effect of over 70% in size
#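 Compound dilutions met 200 nM (final) KDM5BΔAP for 10 min at room temperature before substrate addition. The substrate mix held 12.5 µM H3K4me3 with cofactors 25 µM α-ketoglutarate and 50 µM Fe²⁺. NADH signal gain over 30 min defined activity.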
# * marks the source's active call; other numbers are inactive results; i = inactive. This excerpt belongs to a sample that is enriched for hits. Potency is read from the fitted curve at half-maximal effect.
SMILES,KDM5B inhibitor
O=C(NCCc1noc(C2CC2)n1)c1cccs1,i
CCCOC(=O)c1nc2ccccc2nc1N1CCN(Cc2ccccc2)CC1,i
COc1cccc(C2Cn3nnc(-c4nc(-c5cccc(C)c5)no4)c3CO2)c1 (centres undefined),i
C[S+](=O)([O-])c1ccc(-c2nc(C(=O)N3CCOCC3)n3ccccc23)cc1,i
CC(C)Oc1cccc2c1c(NC(=O)C1CCCO1)nn2Cc1ccccc1 (centres undefined),i
O=C1Nc2ccccc2OCC12CCN([S+](=O)([O-])c1cccc(C(F)(F)F)c1)CC2,i
Cn1cc(S(=O)(=O)N2CCCCC2)cc1C(=O)N1CCN(c2ccccc2F)CC1,i
COc1ccccc1-c1[nH]nc2ncc(-c3cccnc3OC)nc12,i
CCCc1cc(=O)n2nc(N(C)CC(=O)Nc3cccc(F)c3)sc2n1,i
CCc1ccc(CNC(=O)c2cc3c(N4CCCC4)nc(C)cn3n2)cc1,25µM*
COC(=O)CNC(=O)C1CCN(c2ncnc3sc4c(c23)CCCC4)CC1,i
COc1cccc(-c2nc(-c3c(C)noc3C)cc3c2cc(C)n3CCN(C)C)c1,40µM*
Fc1ccc(Cc2nc3nccc(-c4cccnc4)n3n2)cc1,i
O=C(N[C@H](Cc1ccccn1)C1CC(O)C1)c1n[nH]c2c1CCCC2 (some centres undefined),i
CN(Cc1ccco1)C(=O)c1cccc(S(=O)(=O)N2CCCCC2)c1,i
O=C(O)C(CO)NS(=O)(=O)c1ccc(Br)cc1 (centres undefined),i
COc1cccc(OCC(=O)NCc2cccc(CN3CCCC3)c2)c1,i
CCOc1cc(-c2nc3ccc(-c4ccc(OC)c(OC)c4OC)cc3o2)ccc1OC,i
COc1ccc(-c2ccc3c(n2)CN(C)C(=O)CO3)cc1,35µM*
Cc1ccc(-c2cnc(CCC(=O)Nc3nccs3)o2)cc1C,i
CC(=O)N1C[C@@H]2CCCN3CCC[C@@H]([C@H]23)[C@H]1CCCC(=O)N1CCN(c2ccccn2)CC1,32µM*
O=C(NCCN1CCOCC1)c1ccc(-c2ccc(N3CCSCC3)nc2)cc1,28µM*
O=C(NCc1nnc2cc(-c3nc(C4CC4)no3)ccn12)c1ccc(F)cc1,i
CC(=O)N1CCN(C(=O)CCc2ccnc(N3CCOCC3)c2)CC1,28µM*
O=C(Cn1ccn2nc(-c3ccc(F)cc3)c(CO)c2c1=O)Nc1ccc(Cl)cc1F,32µM*
SMILES,KDM5B inhibitor
O=C1NC2(CCN([S+](=O)([O-])c3cccc(C(F)(F)F)c3)C2)Oc2ccccc21 (centres undefined),i
Cn1c(Cn2cccn2)nnc1C1CC(NC(=O)c2cnco2)C1 (centres undefined),i
N#Cc1ccc(OCC(=O)NNC(=O)C2CC(=O)Nc3cc(F)ccc32)cc1 (centres undefined),i
CC1(C(=O)NC2CC2)CCCc2cnc(Nc3ccccc3)nc21 (centres undefined),i
COCCN1CC2(CCC1=O)CCN(C(=O)C(C)SC)CC2 (centres undefined),i
Cc1c(C(=O)Nc2ccc(S(=O)(=O)C(F)F)cc2)oc2ccccc12,i
O=C(NCc1cccs1)c1nc(-c2cccc(C(F)(F)F)c2)c2cnccn12,16µM*
CN(Cc1nc2ccccc2[nH]1)S(=O)(=O)c1cc(Br)ccc1Br,i
O=C(Cc1cccs1)N1CCC(c2n[nH]c(=O)n2Cc2ccc(F)cc2)CC1,i
COc1ccccc1Nc1ncc2c(n1)CN(C(=O)c1cccc(N(C)C)c1)CCN2,i
O[C@@H]1[C@@H](Cn2cc(-c3cccnc3)nn2)C[C@@H](NCc2ccc(F)cc2)[C@@H]1O,i
Cc1cccc(-c2ccc3c(c2)C(=O)N2CC[C@H](NC(=O)NC(C)C)[C@H]2C(=O)N3)c1C,i
Clc1ccc(C2Cn3nnc(-c4nc(-c5ccccc5Br)no4)c3CO2)cc1 (centres undefined),i
Cc1noc(-c2ccn3c(CNC(=O)c4ccc5ccccc5n4)nnc3c2)n1,6.3µM*
NC(=O)Cc1c[nH]c2ncc(-c3ccc(F)c(Cl)c3)cc12,40µM*
CNC(=O)[C@@H]1CN(C(=O)c2ccc(OC)nc2)C[C@H]1COC,i
O=C(c1[nH]nc2c1COc1ccccc1-2)N1CCC(Cc2nncn2CC2CC2)CC1,i
CCNC(=O)CC1COCCN1C(=O)c1csc(-c2cccs2)n1 (centres undefined),22µM*
CN(C)CCNC(=O)c1cnc2c(c1)N(Cc1ccccc1)CCC2,35µM*
O=C(NCc1ccc(Cl)cc1)[C@@H]1Cc2nc[nH]c2CN1Cc1ccc(Cl)cc1,i
O=C(NCc1ccccc1)C1CCCN(c2cnc3ccccc3n2)C1 (centres undefined),i
COc1ccc(CCc2nc3nccc(-c4ccsc4)n3n2)cc1,i
CCn1cnc2c1c(=O)n(CC(=O)OCc1ccc(C(C)C)cc1)c(=O)n2Cc1ccccc1,i
COc1ccc(-c2cc3ccc(OS(=O)(=O)c4ccc(C)cc4)cc3oc2=O)cc1OC,i
Cc1ccc(NC(=O)COC(=O)c2ccccc2C)cc1F,i
SMILES,KDM5B inhibitor
CCCCN1C(=O)NC(c2ccccc2OC)C2=C1COC2=O (centres undefined),i
Cc1ccc(C23CC4CC(CC(C(=O)O)(C4)C2)C3)cc1C,i
CCNC(=O)N1CC(C(=O)NC(C)c2ccccc2)CC(c2ccc(F)c(C)c2)C1 (centres undefined),i
O=C(Nc1ccncn1)[C@@H]1C[C@@H](c2ccc(F)cc2)N(CCOc2ccccc2)C1,35µM*
CC(NC(=O)c1n[nH]c(=O)c2ccccc12)c1ccco1 (centres undefined),i
CCN1CCN(C(=O)CN(c2cccc(C)c2C)S(C)(=O)=O)CC1,i
Fc1ccc(-c2noc(-c3nnn4c3COC(c3ccc(Cl)cc3)C4)n2)cc1 (centres undefined),i
Cc1ccc(S(=O)(=O)Oc2ccc3c(C)cc(=O)oc3c2)cc1,i
CC(C)n1ncc2c(C(=O)Nc3ccccc3F)c3c(nc21)CCC3,i
Cc1ccc(C(=O)N2CCC(C(NC(=O)c3cccs3)C(=O)NC3CC3)CC2)cc1 (centres undefined),i
Cc1ccc(-c2ccc3nnc(CNC(=O)COc4cccc(C)c4)n3n2)cc1,10µM*
Cc1ccc(CNCc2ccc(C(=O)O)cc2)s1,i
C/C=C/Cn1c(SCCC)nc2c1c(=O)[nH]c(=O)n2C,i
COc1ccc(C(=O)N2CCCCCCNC(=O)[C@@H]3CCCC[C@@H]32)c(OC)n1,i
Fc1ccc2nc(CO[C@H]3CN(Cc4ccccn4)C[C@H]3F)[nH]c2c1,i
O=C(c1cn[nH]c1-c1ccccc1)N1CC2CC(C1)[C@H]1CCCC(=O)N1C2 (some centres undefined),i
CCCCCCCOc1ccc(COC(=O)c2ccco2)cc1,i
CC(C)c1noc(-c2ccccc2OCC(=O)Nc2ccccc2[N+](=O)[O-])n1,i
O=C(CCc1ccccc1)N1CCNc2cnc(Nc3cccc(C(F)(F)F)c3)nc2C1,25µM*
OC1CC(c2cc(N3CCN(c4nsc5ccccc45)CC3)ncn2)C1 (centres undefined),32µM*
Cc1occc1C(=O)N1C[C@@H](C(=O)O)C[C@H](C(=O)NCc2ccccn2)C1,i
Cn1c(SCc2csc(-c3ccccc3)n2)nnc1C1CC1,i
CC(C)=CC(=O)NCCC[C@H](NC(=O)[C@@H]1[C@@H](NC(=O)Nc2ccc(F)cc2F)CCN1C(=O)C=C(C)C)C(N)=O,i
CC1(c2ccccc2)N(Cc2ccccc2)C(=O)OC12CCN(Cc1cccnc1)CC2 (centres undefined),i
c1ccc(CCc2nc3nccc(-c4ccco4)n3n2)cc1,25µM*
COc1ccc(CNC(=O)c2noc(-c3ccc(C)cc3)n2)cc1,i
